Structures are written as SMILES. Values joined by “and” are separate entries in the source; they are usually repeats but may differ in a detail not shown here. Equal values may be shown once. Inconclusive results are not listed. Active and inactive are the calls of the source. Unless noted, calls follow the shape of the dose curve; as a rule, active = well fitted curve in the direction sought with a large enough effect; inconclusive = small, poorly fitted or top-dose-only effect, or another doubt; inactive = no such curve, though single readings can be large; an effect the other way counts as inactive or inconclusive.

Data on 7 compounds can be found in PubChem BioAssay (NCATS).

A short description of test [1]: qHTS Assay for Identifying Gametocytocidal Compounds (AID 743244). Also: potency is read from the fitted curve at half-maximal effect.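 As to max response: % is scaled to controls: 0 for no effect and ±100 for the full control effect; actives lower the fluorescent signal which means gametocytes are killed.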 The following applies: P. falciparum 3D7 stage III-V gametocytes, alamarBlue, 72 h; max response: stronger effect = lower value. The procedure, abridged:
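Compounds are pinned into medium, gametocytes (stage III–V, 3D7, 20,000 cells/well) added, and plates held 72 h at 37 °C in 5% CO2. AlamarBlue follows for 24 h before fluorescence reading.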
In general terms: In qHTS, concentration-response curves come from the screen itself.

Test [2] in a line: qHTS profiling of the MIPE4 collection as inhibitors of Plasmodium falciparum (3D7) proliferation (AID 743344; call rule not given here;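 also: scaled between DMSO vehicle wells and 0.29 µM artemisinin as full inhibition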). The following applies: P. falciparum 3D7 in erythrocytes, SYBR Green DNA fluorescence, 72 h; at 28.5 µM (top of the series) unless noted. The procedure, abridged: (§1)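 Erythrocytes infected with P. falciparum (0.3% parasitemia, 2.5% hematocrit) incubated with compounds 72 h at 37 C, 5% CO2. Lysis with saponin/Triton buffer containing SYBR Green I, overnight at room temperature in the dark; DNA fluorescence (485/535 nm) normalised to 0.29 uM artemisinin and DMSO.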

The nature of test [3]: qHTS profiling of the MIPE4 collection as inhibitors of Plasmodium falciparum (DD2) proliferation (AID 743345; call rule not given here). The following applies: P. falciparum Dd2 in erythrocytes, SYBR Green DNA, 72 h; at 28.5 µM (top of the series) unless noted. Summed up: as §1
Test [4] is described as follows: qHTS profiling of the MIPE4 collection as inhibitors of Plasmodium falciparum (DD2) proliferation (Rep 2) (AID 743346; call rule not given here). The following applies: P. falciparum Dd2 in erythrocytes, SYBR Green DNA, 72 h; at 28.5 µM (top of the series) unless noted. The procedure, abridged:
as §1

Test [5] can be described thus: qHTS profiling of the MIPE4 collection as inhibitors of Plasmodium falciparum (HB3) proliferation (AID 743347; call rule not given here;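 also: plate controls were DMSO vehicle wells for no effect and artemisinin wells for full effect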). The settings on record: P. falciparum HB3 in erythrocytes, SYBR Green DNA, 72 h; at 28.5 µM (top of the series) unless noted. Summed up: as §1
The nature of test [6]: High-throughput drug toxicity screening in the BPDCN cell line Gen2.2 (AID 1224824; call rule not given here;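 also: cells exposed to compounds for 48 h before reading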). The settings on record: Gen2.2 BPDCN cells; at 45.8 µM (top of the series) unless noted. The procedure, abridged:
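Seed 500 exponentially growing Gen2.2 cells/well; add compounds by pin tool; incubate 48 h, 37 °C, 5% CO2; add CellTiter-Glo, 15 min RT; read luminescence. % activity vs DMSO (100%) and bortezomib (0%).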

Test [7] can be described thus: High-throughput drug toxicity screening in the BPDCN cell line Cal-1 (AID 1224825; call rule not given here). The following applies: Cal-1 BPDCN cell viability, qHTS; at 45.8 µM (top of the series) unless noted. Summed up:
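Cal-1 cells, 500 per well in phenol-red-free RPMI with 10% FBS, exposed to compounds for 48 hours at 37C, 5% CO2. Viability read by CellTiter-Glo luminescence; percent activity normalized to DMSO (100%) and 9.2 uM bortezomib final (0%).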

The nature of test [8]: qHTS assay for measurement of the activity of small molecule inhibitors on Zika virus induced Caspase-3 activity in human iPSC derived neural progenitor cells (hNPCs) (AID 1224857). Also: nearly all actives have a fitted effect of over 65% in size. Also: potency is read from the fitted curve at half-maximal effect. Summed up:
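Pretreat hNPCs with compound 1 h; infect ZIKV 2 FFU/cell; 6 h 37 C, 5% CO2; Caspase-Glo 3/7, 30 min RT; luminescence; normalize to no-virus and virus-only wells.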

A short description of test [9]: qHTS assay for measurement of the activity of small molecule inhibitors on Zika virus induced Caspase-3 activity in human astrocytoma cells (AID 1224859). Also: potency is read from the fitted curve at half-maximal effect. Summed up: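 Human SNB-19 astrocytoma cells in RPMI 1640 with 10% FBS receive compound one hour ahead of Zika virus at 2 FFU/cell. After 6 h infection, caspase-3/7 activity is detected by Caspase-Glo luminescence.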

Test [10] in a line: qHTS Screen of the MIPE 4.0 Collection Against Ewings Sarcoma (RDES) (AID 1259252). Also: nearly all actives have a fitted effect of over 35% in size. Also: potency is read from the fitted curve at half-maximal effect. The procedure, abridged: (§2)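 Viability screen: 48 h incubation at 37C, 95% humidity, 5% CO2 with serially titrated compound, followed by CellTiter-Glo readout.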
Test [11] in a line: qHTS Screen of the MIPE 4.0 Collection Against Ewings Sarcoma (TC71) (AID 1259253). Also: nearly all actives have a fitted effect of over 40% in size. Also: potency is read from the fitted curve at half-maximal effect. The procedure, abridged: as §2
A short description of test [12]: qHTS Screen of the MIPE 4.0 Collection Against Ewings Sarcoma (EW8) (AID 1259255). Also: nearly all actives have a fitted effect of over 35% in size. Also: potency is read from the fitted curve at half-maximal effect.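 As to viability: 100% = DMSO-treated cells and 0% = medium-only wells without cells.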 Summed up:
as §2

A short description of test [13]: qHTS profiling for inhibitors of Plasmodium falciparum (3D7) proliferation (AID 743322; call rule not given here;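 also: infected erythrocytes exposed to compound for 72 h before lysis; 100% = DMSO vehicle wells and 0% = 0.29 µM artemisinin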). The following applies: P. falciparum 3D7 proliferation; at 28.7 µM (top of the series) unless noted. Summed up:
as §1

The nature of test [14]: qHTS profiling for inhibitors of Plasmodium falciparum (DD2) proliferation (AID 743323; call rule not given here). The following applies: lower = more inhibition; at 28.7 µM (top of the series) unless noted. Summed up: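 1536-well qHTS; infected RBCs 0.3% parasitemia/2.5% Hct final; cpd 72 h 37 C 5% CO2; lysis buffer + SYBR Green I, o/n RT dark; FI 485/535; norm. to 0.29 uM artemisinin and DMSO, plate-stack corrected.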

The target in test [15] is T1, Hexokinase-4 (Homo sapiens) + Glucokinase regulatory protein (Homo sapiens) (UniProt P35557+Q14397). The experiment in a line: qHTS assay for inhibitors of recombinant human GCK-GKRP interaction: Diaphorase-coupled assay (AID 743205). Summed up:
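25 mM Hepes pH 7.6, 5 mM glucose, 0.4 mM ATP, 4 U/ml G6PDH; 10 nM each GST-GCK/FLAG-GKRP. Kinetic fluorescence read, 1/min × 30 min. Normalized: DMSO ± enzyme = max/min.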

For test [16], the target named is T1, Hexokinase-4 (Homo sapiens) + Glucokinase regulatory protein (Homo sapiens). The experiment in a line: qHTS assay for inhibitors of recombinant human GCK-GKRP interaction: ADP-Glo assay (AID 743206).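 Also: plate controls were DMSO plus enzyme for no effect and no enzyme for full effect.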 Summed up: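 GST-GCK and FLAG-GKRP (15 nM each in the dispensed mix, with 2 uM S6P) react with 0.4 mM ATP and 5 mM glucose (final) in Hepes pH 7.6 for 60 min at room temperature. ADP is measured by ADP-Glo luminescence.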

For test [17] the target is unchanged. The experiment in a line: qHTS assay for inhibitors of recombinant human GCK-GKRP interaction: HTRF assay (AID 743207).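 Also: 0% = DMSO with GCK present and -100% = DMSO wells lacking GCK.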 The procedure, abridged: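 5 nM GST-GCK + 5 nM FLAG-GKRP + 2 uM S6P, pH 7.1 buffer (25 mM Hepes, 2 mM MgCl2, 25 mM KCl, 1 mM DTT, Tween/BSA); pin-transferred cpd; anti-FLAG XL665/anti-GST K; 60 min RT; HTRF.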
Test [18] is described as follows: qHTS assay for cell viability of the p53RE-bla HCT-116 cell line (AID 743292). Also: % is scaled to controls: 0 for no effect and ±100 for the full control effect; nearly all actives have a fitted effect of over 55% in size. The procedure, abridged: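 HCT-116 p53RE-bla cells seeded 4,000/well; 5 h at 37 C; compound (DMSO) added; 16 h at 37 C; CellTiter-Glo added, 30 min RT; luminescence read.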

T1 sequence (P35557 whole entry, looked up): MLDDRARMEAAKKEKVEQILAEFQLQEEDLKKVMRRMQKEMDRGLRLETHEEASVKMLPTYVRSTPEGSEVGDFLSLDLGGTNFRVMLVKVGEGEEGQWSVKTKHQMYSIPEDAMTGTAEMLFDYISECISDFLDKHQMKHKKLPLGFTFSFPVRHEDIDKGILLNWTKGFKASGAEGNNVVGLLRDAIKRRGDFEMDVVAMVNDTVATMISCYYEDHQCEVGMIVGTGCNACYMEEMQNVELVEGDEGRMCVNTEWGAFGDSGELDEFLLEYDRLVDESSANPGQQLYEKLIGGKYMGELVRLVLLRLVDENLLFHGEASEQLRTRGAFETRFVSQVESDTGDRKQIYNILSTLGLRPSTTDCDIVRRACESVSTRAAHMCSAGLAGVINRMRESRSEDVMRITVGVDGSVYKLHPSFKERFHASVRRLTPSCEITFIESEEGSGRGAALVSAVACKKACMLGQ
T1 sequence (Q14397 whole entry, looked up): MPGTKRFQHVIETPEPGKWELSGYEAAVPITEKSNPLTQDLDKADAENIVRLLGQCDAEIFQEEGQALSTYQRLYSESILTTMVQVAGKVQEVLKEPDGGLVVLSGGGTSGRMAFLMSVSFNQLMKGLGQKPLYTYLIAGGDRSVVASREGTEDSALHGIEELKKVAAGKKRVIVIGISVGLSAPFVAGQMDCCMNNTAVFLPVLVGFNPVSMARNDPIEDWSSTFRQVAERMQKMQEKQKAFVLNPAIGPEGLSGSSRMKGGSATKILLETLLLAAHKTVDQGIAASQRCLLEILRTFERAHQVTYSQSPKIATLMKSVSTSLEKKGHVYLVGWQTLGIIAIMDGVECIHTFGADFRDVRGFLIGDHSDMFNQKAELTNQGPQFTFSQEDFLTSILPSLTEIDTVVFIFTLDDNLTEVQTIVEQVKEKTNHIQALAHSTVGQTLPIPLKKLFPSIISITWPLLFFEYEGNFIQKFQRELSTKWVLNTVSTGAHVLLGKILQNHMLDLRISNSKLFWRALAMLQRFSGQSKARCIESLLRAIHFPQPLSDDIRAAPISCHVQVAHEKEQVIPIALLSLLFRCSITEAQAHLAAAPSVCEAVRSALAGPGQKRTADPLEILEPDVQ

On to `c1cnc2cc3c(cc2n1)C1CNCC3C1`, for which the max response in test [1] is -11.9% (inactive). This compound also returned a parasite growth, % of DMSO control in test [2] of 94.7%. Further, the parasite growth remaining, % of DMSO control (lower = more inhibition) in test [3] turned out to be 96.8%. The compound further displayed a parasite growth, % of control (lower = inhibition) in test [4] of 52.2%. In [5], this compound displayed a growth, % of control of 68.4%. Besides, in [6], the cell viability, % of control (lower = more cytotoxic) turned out to be 95.8%. Also, the viability (% of control) in test [7] was found to be 97.2%. The Potency entry in [8], in test [9], in test [10], in test [11] and in [12] was “inactive” in each case.

Consider `CCOC(=O)C1=C(O)C(=O)N(Cc2ccccc2)C1`, for which the max response in test [1] is 44.6% (inactive). In addition, the remaining parasite growth % (stronger effect = lower value) in [13] was 34%. In [14], the activity, percent of control turned out to be 82.3%. Also, the parasite growth, % of DMSO control in test [2] stood at 74.5%. Further, the parasite growth remaining, % of DMSO control (lower = more inhibition) in test [3] came to 104%. In addition, the parasite growth, % of control (lower = inhibition) in test [4] turned out to be 91%. In addition, in [5], the growth, % of control amounted to 93.7%. The cell viability, % of control (lower = more cytotoxic) in test [6] was 81.5%. Moreover, the viability (% of control) in [7] came to 112%. The Potency entry in test [8], in test [9], in test [10], in [11] and in [12] was “inactive” in each case.

Consider `C[C@@H](N)C1CCC(C(=O)Nc2ccncc2)CC1` (stereo not given in full), for which the outcome in test [15], in test [16] and in [17] was inactive. In addition, in test [1], the max response is -0.932% (inactive) and 18% (inactive). For the same compound, the remaining parasite growth % (stronger effect = lower value) in test [13] is 103%. Moreover, the activity, percent of control in test [14] was 103%. Moreover, in test [2], the parasite growth, % of DMSO control worked out at 85.6%. In addition, the parasite growth remaining, % of DMSO control (lower = more inhibition) in test [3] stood at 91.5%. In addition, the parasite growth, % of control (lower = inhibition) in test [4] is 78.9%. Further, in test [5], the growth, % of control was determined as 72.6%. The cell viability, % of control (lower = more cytotoxic) in [6] is 84.4%. Moreover, the viability (% of control) in test [7] turned out to be 79.9%. The Potency entry in test [8], in [9], in test [11] and in [12] was “inactive” in each case. Besides, the Potency in test [10] is 18.7 µM (active).

In the case of `COc1cc2c(cc1OC)C1CC(=O)C(CC(C)C)CN1CC2` (stereo not given), the outcome in test [15], in [16] and in test [17] was inactive. Further, the max response in [1] is 30.1% (inactive). The parasite growth, % of DMSO control in [2] came to 82.2%. Moreover, the parasite growth remaining, % of DMSO control (lower = more inhibition) in test [3] was found to be 7.77%. This compound also displayed a parasite growth, % of control (lower = inhibition) in test [4] of 77.8%. In test [5], this compound showed a growth, % of control of 67.9%. In test [6], the cell viability, % of control (lower = more cytotoxic) is 141%. In addition, the viability (% of control) in test [7] worked out at 100%. Besides, the Potency entry in [8], in test [9], in test [10], in test [11] and in test [12] was “inactive” each time.

With `CCN(CC)C(=S)SSC(=S)N(CC)CC`, the Potency in test [1] is 3.98 µM (active) and 60.5 nM (active) and 74.3 nM (active); in [8], 10 µM (active); in [10], 0.118 µM (active); in [11], 0.0132 µM (active); in test [12], 0.0187 µM (active). The Potency result in test [18] and in test [9] was “inactive” each time. In addition, the remaining parasite growth % (stronger effect = lower value) in test [13] was 99.1%. The parasite growth, % of DMSO control in test [2] stood at 65.9%. Moreover, the parasite growth remaining, % of DMSO control (lower = more inhibition) in [3] was determined as 92.7%. Further, the parasite growth, % of control (lower = inhibition) in test [4] was found to be 53.4%. In addition, the growth, % of control in [5] was found to be 64.3%. The cell viability, % of control (lower = more cytotoxic) in test [6] amounted to 6.77%. Also, the viability (% of control) in test [7] stood at 3.25%.

Take `CCCS(=O)c1ccc2nc(NC(=O)OC)[nH]c2c1` (stereo not given): the cell viability, % of control (lower = more cytotoxic) in [6] came to 32.3%. For the same compound, in test [7], the viability (% of control) came to 13.7%. In addition, the Potency in [8] is 10 µM (active) and 16.6 µM (active); in [9], 20.9 µM (active); in [10], 20.9 µM (active); in test [11], 23.5 µM (active); in test [12] it was 20.9 µM (active).

With `Cc1cc(Cl)ccc1OCCCC(=O)NO`, the parasite growth, % of DMSO control in test [2] worked out at 34.3%. Further, the parasite growth remaining, % of DMSO control (lower = more inhibition) in test [3] was 72.9%. This compound also registered a parasite growth, % of control (lower = inhibition) in test [4] of 42.1%. The compound also came in with a growth, % of control in test [5] of 41.9%. In test [6], the cell viability, % of control (lower = more cytotoxic) is 21.7%. Further, in test [7], the viability (% of control) turned out to be 3.6%. Moreover, the Potency entry in test [8] and in test [9] was “inactive” in each case. Moreover, the Potency is 0.743 µM (active) in test [10], 9.35 µM (active) in test [11] and 1.05 µM (active) in test [12].
